Results on 39 compounds are retold here after PubChem BioAssay (EPA / NIEHS).

SMILES strings stand for the structures. Results filed as inconclusive are left out. More than one record can exist for a structure, and the calls need not agree. The source made the active and inactive calls. The calls were made as follows: active = hit-call score of the fitted dose curve at least 0.9, where 1 is the maximum; inconclusive = response in the unintended direction; inactive = score below 0.9.

Sequence of human Peroxisome Proliferator-activated Receptor alpha (PPARa), PPARA (gene 5465) (Q07869 whole entry, looked up): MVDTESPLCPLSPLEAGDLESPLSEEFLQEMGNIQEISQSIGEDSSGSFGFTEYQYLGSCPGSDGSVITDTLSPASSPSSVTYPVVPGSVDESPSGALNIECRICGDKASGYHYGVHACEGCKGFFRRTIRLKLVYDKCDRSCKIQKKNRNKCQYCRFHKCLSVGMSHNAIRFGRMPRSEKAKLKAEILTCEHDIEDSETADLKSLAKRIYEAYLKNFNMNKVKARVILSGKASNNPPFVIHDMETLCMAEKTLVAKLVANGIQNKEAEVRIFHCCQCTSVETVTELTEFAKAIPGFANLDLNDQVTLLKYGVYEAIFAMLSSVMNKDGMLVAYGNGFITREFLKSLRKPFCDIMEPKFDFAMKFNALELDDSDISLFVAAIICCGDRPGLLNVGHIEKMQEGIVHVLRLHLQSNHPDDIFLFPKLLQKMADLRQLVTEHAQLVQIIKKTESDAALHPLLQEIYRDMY

The target of the assay is human Peroxisome Proliferator-activated Receptor alpha (PPARa), PPARA (gene 5465) (UniProt Q07869). Put plainly: ATG_PPARa_TRANS: Attagene TRANS-FACTORIAL HepG2 Assay for human Peroxisome Proliferator-activated Receptor alpha (PPARa) (AID 2283001).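 As to AC50: potency for gain of reporter signal over DMSO so agonist or activator.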 As to the method:
ATG_TRANS is a cell-based, multiplexed-readout assay that uses HepG2, a human liver cell line, with measurements taken at 24 hours after chemical dosing in a 24-well plate.ATG_PPARa_TRANS is one of 30 assay component(s) measured or calculated from the ATG_TRANS assay. It is designed to make measurements of mRNA induction, a form of inducible reporter, as detected with fluorescence intensity signals by Reverse transcription polymerase chain reaction (RT-PCR) and Capillary electrophoresis technology.Data from the assay component ATG_PPARa_TRANS was analyzed into 1 assay endpoint. This assay endpoint, ATG_PPARa_TRANS, was analyzed in the positive analysis fitting direction relative to DMSO as the negative control and baseline of activity. Using a type of inducible reporter, measures of mRNA for gain-of-signal activity can be used to understand the reporter gene at the transcription factor-level as they relate to the gene PPARA. Furthermore, this assay endpoint can be referred to as a primary readout, because this assay has produced multiple assay endpoints where this one serves a reporter gene function. To generalize the intended target to other relatable targets, this assay endpoint is annotated to the nuclear receptor intended target family, where the subfamily is non-steroidal.
Human liver HepG2 cells are transiently transfected with multiple reporter transcription units (MRTUs) in 6-well plates using FuGene 6 reagent (Roche; 3 ml FuGene/1 mg DNA). The MRTU constructs are regulated by a cis-regulating element (promoter). […] A major difference between the CIS and TRANS system is that in CIS activities of endogenous TFs are measured, whereas the TRANS assay evaluates changes in activities of exogenous, chimeric NR-Gal4 proteins. […] At the end of 24 hour incubation, total RNA was isolated using TriZol reagent (Invitrogen). The isolated RNA is then reverse-transcribed using oligo(dT) primer and Mo-MLV reverse transcriptase (Invitrogen) with DNAse I (Ambion) treatment for 30 min. The one-tenth of the produced cDNA was amplified by PCR using Taq DNA polymerase (Invitrogen) and two reporter sequence-specific primers. The PCR products were fluorescently labeled by primer extension with 6-arboxyfluorescein (6-FAM) 5'-labeled reporter sequence-specific primer (2 min at 95 C, 20 s at 68 C and 10 min at 72 C) and these products were digested with 5U of HpaI (New England Biolabs) for 2h at 37 C. The fragments were purified using Qiaquick PCR columns (Qiagen), analyzed on an ABI 3130xL genetic analyzer (Applied Biosystems) with peak positions identified by using a set of X-rhodamine (ROX)-labeled MapMarker1000 molecular weight standards (BioVentures). The raw capillary electrophoresis data was processed using Attagraph software (Attagene).
Consider `CCCCCOC(=O)COc1cc(N2C(=O)C3=C(CCCC3)C2=O)c(F)cc1Cl`, for which the compound was classed as inactive.

As for `Oc1ccc(C(c2ccc(O)cc2)C(Cl)(Cl)Cl)cc1`, the compound was called inactive.

For the compound `CC(=O)[C@H]1CC[C@H]2[C@@H]3CCC4=CC(=O)CC[C@]4(C)[C@H]3CC[C@]12C`, the result was inactive.

For `N[C@@H](Cc1cc(I)c(Oc2ccc(O)c(I)c2)c(I)c1)C(=O)O`, the compound was classed as inactive.

On to `CC(C)CCCCCCc1ccc(O)cc1`, for which the compound was classed as inactive.

As to `CCOC(=O)COc1cc(-n2ncc(C(F)(F)F)c(C)c2=O)c(F)cc1Cl`, the compound was called inactive.

As to `COCCO`, the result was inactive.

As for `COC(=O)c1c(Cl)nn(C)c1S(=O)(=O)NC(=O)Nc1nc(OC)cc(OC)n1`, the compound was called inactive.

Regarding `C#C[C@]1(O)CC[C@H]2[C@@H]3CCC4=CC(=O)CC[C@@H]4[C@H]3CC[C@@]21CC`, the call was inactive.

Turning to `COc1c(Cl)ccc(Cl)c1C(=O)O`, the result was inactive.

On to `CCCOC(=O)c1ccc(C(=O)OCCC)nc1`, for which the outcome was inactive.

On to `c1ccc2[nH]c(-c3cscn3)nc2c1`, for which the compound was classed as inactive.

In the case of `S=C([S-])NCCNC(=S)[S-].[Mn+2]`, the call was inactive.

For `CSC(=O)c1cccc2nnsc12`, the compound was classed as inactive.

Regarding `CCCCOC(=O)[C@@H](C)Oc1ccc(Oc2ccc(C(F)(F)F)cn2)cc1`, the compound was classed as inactive.

With `CC(C)(C)[C@@H](O)[C@@H](Cc1ccc(Cl)cc1)n1cncn1`, the compound was classed as inactive.

As for `COC(=O)c1ccc(I)cc1S(=O)(=O)NC(=O)Nc1nc(C)nc(OC)n1`, the outcome was inactive.

Consider `CC(C)(c1ccc(O)cc1)c1ccc(O)cc1`, for which the compound was called inactive.

In the case of `O=C(O)c1ccccc1`, the compound was called inactive.

In the case of `CCCOC(=O)NCCCN(C)C`, the outcome was inactive.

Turning to `CCNc1nc(N)nc(Cl)n1`, the compound was classed as inactive.

On to `C#CCOC(=O)[C@@H](C)Oc1ccc(Oc2ncc(Cl)cc2F)cc1`, for which the call was inactive.

Consider `N#CSCSc1nc2ccccc2s1`, for which the result was inactive.

As to `C=CCOC(Cn1ccnc1)c1ccc(Cl)cc1Cl` (stereo not given), the compound was called inactive.

For the compound `CCCCC(CC)COC(=O)c1ccccc1C(=O)O` (stereo not given), the compound was classed as inactive.

Consider `S=C(S)NCCNC(=S)S.[Mn+2].[S-]C([S-])=NCCN=C([S-])[S-].[Zn+2]`, for which the compound was classed as inactive.

With `CCOC(=O)C(C)Oc1ccc(Oc2cnc3cc(Cl)ccc3n2)cc1` (stereo not given), the compound was classed as inactive.

In the case of `O=C(O)C1(C(=O)Nc2ccc(Cl)cc2Cl)CC1`, the call was inactive.

Consider `CCN(CC)C(=O)c1cccc(C)c1`, for which the compound was called inactive.

As for `CCOC(=O)NCCOc1ccc(Oc2ccccc2)cc1`, the result was inactive.

As to `CCC(C)OC(=O)N1CCCCC1CCO` (stereo not given), the call was inactive.

On to `C[C@]12C[C@H](O)[C@H]3[C@@H](CCC4=CC(=O)CC[C@@]43C)[C@@H]1CC[C@@H]2C(=O)CO`, for which the compound was called inactive.

On to `COC(=O)CSc1cc(N=c2sc(=O)n3n2CCCC3)c(F)cc1Cl`, for which the compound was called inactive.

By AC50 is commonly meant the midpoint of the concentration-response curve, whichever way the signal moves. `CCOC(=O)c1ccc(O)cc1`: the result was inactive and the concentration at half-maximal activity (AC50) is 20.5 µM (active).

With `O=C(c1ccc(O)cc1O)c1ccc(O)cc1O`, the outcome was inactive.

For the compound `Cc1nn(C)c(Oc2ccccc2)c1C=NOCc1ccc(C(=O)OC(C)(C)C)cc1`, the call was inactive.

With `CCCN(CCC)C(=O)SCC`, the compound was classed as inactive.

As to `CCCCOC(=O)C(C)Oc1ccc(Oc2ccc(C(F)(F)F)cn2)cc1` (stereo not given), the compound was called inactive.

As to `CCCCOCCOCCOCc1cc2c(cc1CCC)OCO2`, the compound was classed as inactive.
